DT40 TDP1 CPT = qHTS for Inhibitors of human tyrosyl-DNA phosphodiesterase 1 (TDP1): qHTS in cells in presence of CPT. Potency, µM (top dose mostly 46.2 µM), for the others: at the top dose activity change, negative = growth inhibition, actives largely listed as inhibitors. 420,000 tested, 12% active. AID 686979, 2013. chicken DT40 Tdp1-/-;hTDP1 cells + 20 nM CPT, ATP luminescence, 48 h; note: potency is the fitted concentration of half-maximal effect; % is set by controls: 0 for no effect and ±100 for the full control effect; nearly all actives have a fitted effect of over 55% in size
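Chicken DT40 Tdp1-/- cells stably complemented with human TDP1 were seeded at 400 cells/well in medium containing 20 nM camptothecin, exposed to pin-transferred compounds, and grown at 37 °C for at least 48 hr. Viability was read as ATP luminescence.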
MCF10A rereplic = A quantitative high throughput screen for small molecules that induce DNA re-replication in MCF 10a normal breast cells. MCF 10A DNA re-replication, Hoechst nuclear intensity, 48 h. Potency, µM (top dose mostly 46.1 µM), for the others: at the highest dose activity, positive = re-replication, usual class: activators. 350,000 tested, 2.9% active. AID 624296, 2012; note: potency is the fitted concentration of half-maximal effect; % of control where 0% means no effect; nearly all actives have a fitted effect of over 50% in size
BCR signal inh = qHTS Assay to Find Inhibitors of Chronic Active B-Cell Receptor Signaling | AID 493014, 2011 | ABC-DLBCL IkBa-CBG/CBR reporter, luminescence ratio, 4 h | Potency, µM (doses to about 46.1 µM), for inactives: at the top dose activity change, negative = inhibition, usual class: inhibitors | 340,000 tested, 0.05% active; active = well fitted inhibition curve with a large enough effect in the signal ratio, with a control signal flat, not every such curve was filed as active; inconclusive = small, poorly fitted or top-dose-only effect, or effect the other way, or a change in a side signal; the % refers to the signal ratio;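 note: potency is the fitted concentration of half-maximal effect; plate controls were basal doxycycline-induced cells for no effect and cells given 10 µM MG132 for full effect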
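Concentration-response series (up to 46 uM) were applied to TMD8 dual-reporter cells for 4 h at 37C with doxycycline. Green/red ratio, after filter-overlap correction, defined %Activity; red signal alone was normalised to basal cells and zero luminescence.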
TDP1 cell noCPT = qHTS for Inhibitors of human tyrosyl-DNA phosphodiesterase 1 (TDP1): qHTS in cells in absence of CPT. DT40 Tdp1-/- hTDP1 cells, no CPT, ATP luminescence, 48 h. Potency, µM (doses to about 46.2 µM), without a hit: at the highest dose activity change, negative = growth inhibition, usual class: inhibitors. 420,000 tested, 15% active. AID 686978, 2013; note: potency is the fitted concentration of half-maximal effect; % is set by controls: 0 for no effect and ±100 for the full control effect; nearly all actives have a fitted effect of over 55% in size
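No-CPT arm: Tdp1-/-;hTDP1 DT40 cells (400/well) plus compounds, incubated ≥48 hr at 37 °C. Readout CellTiter-Glo luminescence.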
SW480 rerep = A quantitative high throughput screen for small molecules that induce DNA re-replication in SW480 colon adenocarcinoma cells; SW480 DNA re-replication, Hoechst DNA content imaging, 48 h; Potency, µM (doses to about 46.1 µM), for inactives: top-dose re-replication activation, most hits filed as activators; 340,000 tested, 1.8% active; AID 624297, 2012; note: potency is the fitted concentration of half-maximal effect; % of control where 0% means no effect; nearly all actives have a fitted effect of over 55% in size
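Image-based read-out: total Hoechst fluorescence of nuclei (405 nm excitation, 500-530 nm emission), with hits raising the fraction of high-intensity nuclei. SW480 colon cells incubated 48 hr with compounds at 37 C.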
IL-1B inflam inh = qHTS for Inhibitors of Inflammasome Signaling: IL-1-beta AlphaLISA Primary Screen; 360,000 tested, 4.7% active; THP-1 LPS/ATP IL-1B secretion, AlphaLISA, 16 h; stronger effect = lower value; AID 743279, 2014; activity change, % at 57.5 µM; in the data active = activity change below about -50%; inconclusive = mostly about -30% to -49%; note: % is set by controls: 0 for no effect and ±100 for the full control effect
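Secreted IL-1B measured by AlphaLISA bead assay after 16 h compound exposure of THP-1 cells; compounds (final up to 57.5 uM) added 1 h before LPS (250 ng/mL) and ATP (1.25 mM) stimulation; lower signal means less secretion.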
* = called active by the depositor; ? = inconclusive; nt = not tested or not shown; ! = a repeat was not active. Shown are actives, neighbours in structure and some others; about 19% of the full set was active somewhere. Unless noted, calls come from the whole dose curve; as a rule, active = well fitted curve in the direction sought with a large enough effect; inconclusive = small, poorly fitted or top-dose-only effect, or another doubt; inactive = no such curve, though single readings can be large; an effect the other way counts as inactive or inconclusive.

SMILES	DT40 TDP1 CPT	MCF10A rereplic	BCR signal inh	TDP1 cell noCPT	SW480 rerep	IL-1B inflam inh
Cc1ccc(S(=O)(=O)N2CCCC(c3nnc4n3-c3ccccc3SC4)C2)cc1 (centres undefined)	?	4%	12%	15µM*	1%	-10
O=C(CN1C(=O)c2cccc([N+](=O)[O-])c2C1=O)NCc1ccccc1	13%	0%	-1%	26%	-2%	5
CN(C)C(CNC(=O)c1cccc(C(F)(F)F)c1)c1ccco1 (centres undefined)	-5%	-1%	6%	-15%	-2%	18
COc1cccc(NC(=O)c2sc3nc4n(c(=O)c3c2C)CCC4)c1	?	2%	?	15µM*!	1%	-28
CCOC(=O)NNc1ccc2nonc2c1[N+](=O)[O-]	6.5µM*	12%	?	2.9µM*	23µM*	-77*
CCOc1ccccc1NC(=O)CN(c1ccc(C)cc1)S(=O)(=O)c1c(C)noc1C	?	9%	?	?	?	-8
CCCCCNC(=O)c1[nH]c(C(F)(F)F)nc1-c1ccccc1	-18%	nt	nt	-24%	nt	5
CC(=O)N(CCCc1ccc(C(C)(C)C)cc1)CCCN(C)C	15µM*	-2%	0%	?	1%	-19
COC(=O)c1ccc(C(=O)Nc2ccc3nc(-c4ccncc4)[nH]c3c2)cc1	?	8%	?	-12%	-3%	-24
COc1cc(C(=O)Oc2ccccc2/C=N/NC(=O)c2ccc(Cl)cc2Cl)cc(OC)c1OC	0.65µM*	?	-22%	0.92µM*	?	79
COc1ccc(C(=O)NCc2ccc3c(c2)CCN3C(=O)c2ccncc2)cc1	?	nt	8%	?	nt	nt
CCc1cccc(C)c1NC(=O)C1CN(S(=O)(=O)c2ccccc2)CCN1S(=O)(=O)c1ccccc1 (centres undefined)	?	0%	?	?	-1%	-29
COc1ccc(C(C)(C)C)cc1NS(=O)(=O)c1cccc2cccnc12	26µM*	15%	-1%	18µM*	2%	?
CCSc1nc(C)cc(C)c1S(=O)(=O)c1ccccc1C	?	3%	7%	21µM*	2%	6
COc1cc2sc3ccc(C#CC4(O)CCCCC4)cc3c(=O)c2cc1OC	?	9.2µM*	nt	16µM*	?	0
O=C(c1cc(-c2ccc3c(c2)OCO3)on1)N1CCN(c2ccccc2)CC1	1%	24%	?	-12%	0%	-3
CC(NC(=O)c1cccc2c1Oc1ccccc1S2)C(=O)O (centres undefined)	-11%	nt	nt	-15%	nt	40
Cc1cc(CN(C)C(=O)c2cc(COc3ccc4ncccc4c3)on2)on1	7.3µM*	-1%	?	6.5µM*	0%	0
CN(C)CCCN(C(=O)c1ccco1)c1nc2ccc(Cl)cc2s1	18µM*	13%	8%	16µM*	?	-16
CC1c2cc3c(cc2CCN1S(=O)(=O)c1ccccc1)OCCCO3 (centres undefined)	?	5%	1%	-20%	-16%	20
Fc1ccc(N2CCN(Cc3ccc4c(c3)CN(Cc3cccn3-c3cccnc3)CCO4)CC2)cc1	?	nt	nt	21µM*	nt	nt
C=CCOC(=O)C1=C[C@@H](c2csc3ccccc23)C[C@@H](OCCCCO)O1	-25%	6%	nt	-16%	-26%	10
COC(=O)c1ccc(NC(=O)c2c(NCc3ccc(OC)c(OC)c3)sc3c2CCCC3)cc1	2.9µM*	nt	?	5.2µM*	nt	nt
